GBA activity – Glucocerebrosidase; Lysosomal acid glucosylceramidase (Homo sapiens), P04062; purified enzyme, resorufin glucoside fluorescence (screen aimed at inhibitors), 20 min; Potency, µM; actives 1.1% (n = 48,000); in the data active means potency below about 15 µM; inconclusive means mostly about 16 µM to 33 µM;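 further: potency means the concentration at half of the fitted maximal effect; the screen sought inhibitors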
Target sequence (P04062 whole entry, looked up): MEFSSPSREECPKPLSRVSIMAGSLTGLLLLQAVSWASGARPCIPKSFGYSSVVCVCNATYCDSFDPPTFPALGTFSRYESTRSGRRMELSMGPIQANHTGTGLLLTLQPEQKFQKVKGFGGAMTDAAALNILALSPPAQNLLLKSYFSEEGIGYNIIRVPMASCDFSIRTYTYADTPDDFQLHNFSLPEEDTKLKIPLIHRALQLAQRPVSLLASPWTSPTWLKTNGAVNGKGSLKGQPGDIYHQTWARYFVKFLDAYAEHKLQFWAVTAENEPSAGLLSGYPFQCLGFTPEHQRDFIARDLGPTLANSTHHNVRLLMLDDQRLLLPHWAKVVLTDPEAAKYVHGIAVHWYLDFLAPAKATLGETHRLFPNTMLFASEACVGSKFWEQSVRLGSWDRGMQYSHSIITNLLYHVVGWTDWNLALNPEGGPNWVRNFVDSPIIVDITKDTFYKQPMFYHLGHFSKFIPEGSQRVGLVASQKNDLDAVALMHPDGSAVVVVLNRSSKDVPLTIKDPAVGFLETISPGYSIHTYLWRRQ
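Normal human glucocerebrosidase (0.2 nM final) was assayed with resorufin β-D-glucopyranoside (30 uM final) in 50mM citric acid/KH2PO4, 10mM sodium taurocholate, 0.01% tween-20, pH 5.9. Compounds were titrated; fluorescence (Ex 548, Em 600) read after 20 min at RT.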
UbGFP stabilizer – Ubiquitin-GFP Assay. Ubiquitin-GFP reporter cells, proteasome inhibition, GFP fluorescence; response scale: untreated = 0%, 10 µM MG-132 = 100%. 67,000 tested, under 10 active. AID 526, 2006. Potency, µM (highest dose often 45.9 µM), for the others: at the top dose activation (GFP accumulation), hits mostly activators; active means well fitted activation curve with a large enough effect, not every such curve was filed as active; inconclusive means small, poorly fitted or top-dose-only effect, or another doubt; inactive means no such curve, though single readings can be large or run the other way; further: potency means the concentration at half of the fitted maximal effect
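GFP accumulation read-out: laser plate cytometry counting ubiquitin(G76V)-GFP-expressing U2OS cells after 4 hr compound exposure at 37 °C. Titrations spanned 46 uM to 2.9 nM; 0% = basal, 100% = 10 uM MG-132; concentration-response curves fitted.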
HBB splicing – qHTS Assay for Modulators of Hemoglobin Beta Chain Splicing | HBB splicing reporter cell assay, activation; EGFP reporter with mutant IVS2-654 intron; response scale: normalised to 500 nM splice-correcting PNA | Potency, µM (series often up to 46.1 µM), for inactives: top-dose activation, hits mostly activators | actives 0.06% (n = 65,000); further: potency means the concentration at half of the fitted maximal effect; 0% is about no effect
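HeLa cells stably expressing EGFP interrupted by mutant beta-globin intron 2 (IVS2-654), 500/well in 2% FCS. Treated with compound for 2 days at 37C. Splicing correction scored as total well GFP intensity (488 nm excitation, 500-520 nm emission); 500 nM antisense PNA served as control.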
Luciferase inh – qHTS Assay for Inhibitors of Firefly Luciferase. purified firefly luciferase, luminescence, 8 min. Potency, µM (highest dose often 57.1 µM), for the others: at the top dose activity change, negative = inhibition, actives largely listed as inhibitors. actives 2.2% (n = 72,000). AID 411, 2009; further: potency means the concentration at half of the fitted maximal effect; on the % scale 0 is the no-effect control and ±100 the full control effect; nearly all actives have a fitted effect of over 40% in size
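Inhibition of light generation by firefly luciferase from ATP and luciferin was profiled with concentration-response curves per sample, ATP held at 10 uM within the enzyme's linear range. Plates were read by luminescence after an 8-minute ambient incubation.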
GFP derepression – qHTS Assay for Epigenetic Modulators | mouse C127i GFP locus derepression, cytometry, 30 h | Potency, µM (top dose mostly 46.1 µM), for inactives: at the top dose GFP derepression (activation) | actives 0.09% (n = 68,000) | AID 597, 2007; further: % of control where 0% means no effect
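Murine C127i mammary cells carrying a silenced, stably integrated CMV-driven GFP reporter were treated with compound for 30 hours at 37 C. After PBS washes, GFP-positive cells were counted by laser-scanning microplate cytometry.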
PK Bst – Pyruvate Kinase. purified pyruvate kinase, luminescence ATP production; ribose 5-phosphate activator present at AC10. Potency, µM. actives 1.2% (n = 51,000). AID 361, 2006; in the data active means potency below about 11 µM; inconclusive means mostly about 12 µM to 25 µM;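 the screen sought inhibitors and activators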;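 further: potency means the concentration at half of the fitted maximal effect; scaled between full activation by ribose 5 phosphate and full inhibition by luteolin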
The depositor's hits bear a star; i = inactive; u = inconclusive; x = not tested or not shown; [ ] = dose if it differs, or a comment. Compounds with a hit are over-represented: about 3.3% of the library has one in this group of screens. Unless noted, the call rests on the fitted dose curve; in most records, active means well fitted curve in the direction sought with a large enough effect; inconclusive means small, poorly fitted or top-dose-only effect, or another doubt; inactive means no such curve, though single readings can be large; an effect the other way counts as inactive or inconclusive.

SMILES	GBA activity	UbGFP stabilizer	HBB splicing	Luciferase inh	GFP derepression	PK Bst
COc1ccc(C(=O)NCCn2ccc3ccccc32)cc1OC	x	10.2%	-1.7%	10µM*	x	x
N=c1cc(C2(O)CCCCC2)n2c(nc3ccccc32)s1	>76.9	3.1%	-0.9%	1µM*	-1.5%	1.11*
CCOC(=O)c1sc(NC(=O)CSc2nncs2)c(C(=O)OCC)c1C	9.61*	7.2%	-3.2%	-35.5%	0.1%	>57
Cc1ccc(C)c(CSc2nnc(-c3cccnc3)n2N)c1	4.18*	4.1%	-0.8%	-1.6%	1.6%	>57
COc1ccc2nc(NC(=O)c3cnccn3)sc2c1	>76.9	-5.3%	-2.9%	12.6µM*	-1.7%	i
COc1cccc(Cn2c(=O)c(-c3cccs3)nc3cnc(Nc4ccccc4)nc32)c1	x	0.9%	3.3%	-0.6%[11.4 µM]	0.0%[9.22 µM]	x
CCCCCCCCCCCCCCCCCC(=O)O[C@H](CC(=O)O)C[N+](C)(C)C	x	-1.6%	3.3%	-3.2%	-1.1%	x
Cc1ccc(Nc2nc(N)nc(CSc3nccn3C)n2)cc1	>76.9	-8.5%	-0.5%	20µM*	2.6%	x
O=C(O)[C@H]1CCCN(CCC=C(c2ccccc2)c2ccccc2)C1	x	-0.3%	-0.5%	0.6%	4.2%	x
CC(=O)NCc1nc2ccccc2n1C(C)C	x	-10.2%	0.9%	-2.8%	x	x
Cc1ccc2nc3sc(C(=O)N4CCOCC4)c(N)c3cc2c1	>76.9	-2.2%	x	2µM*	1.9%	1.84*
O=C(Nc1nc(-c2ccc(Cl)s2)cs1)c1cccs1	i	x	4.4%[0.369 µM]	-22.4%	-0.5%	u
CCCCN(C(=O)NC(=O)Nc1nc2ccc(OC)cc2s1)S(C)(=O)=O	>76.9	2.4%	-1.2%	20µM*	0.0%	i
O=C(Nc1cccc2c1CCCC2)C1CCN(c2nnnn2-c2ccccc2)CC1	>76.9	5.5%	0.0%[57.5 µM]	1.0%	-1.3%	>57
N#Cc1ccccc1-c1ccc2ncnc(N3CCNCC3)c2c1	x	3.3%	1.0%	-8.5%[2.29 µM]	5.7%[9.22 µM]	x
O=C1C(C=Nc2ccccc2O)=C(O)c2ccccc21	>76.9	-5.3%	0.4%	7.94µM*	2.2%	7.29*
O=C(CSc1nnc(SCc2ccc(Cl)cc2)s1)N1CCN(C(=O)c2ccco2)CC1	>76.9	1.8%	1.3%	3.98µM*	1.2%	x
Cc1cccc2cc(CN(Cc3nnnn3Cc3ccco3)C3CCCC3)c3nnnn3c12	9.84*	-0.2%	-0.1%[57.5 µM]	-6.0%	2.9%	>57
CC1(C)Oc2ccc(NC(=O)C3COc4ccccc4O3)cc2O1 (stereo not given)	>76.9	5.8%	0.7%	12.6µM*	-1.3%	u
CCOCCCNS(=O)(=O)c1ccc2c(c1)CCN2C(C)=O	>76.9	-6.9%	-1.8%	0.1%	0.0%	>57
Cc1cnc(CNc2nc(-c3ccccc3C(F)(F)F)nc3ccccc23)cn1	x	-3.9%	1.5%	-3.1%[2.29 µM]	0.0%[9.22 µM]	x
O=C(c1ccc(Cl)s1)N1CCc2ccccc21	>76.9	7.0%	0.7%	12.6µM*	-4.6%	x
CCOCCOC(=O)COc1ccc(N2C(=O)c3ccccc3C2=O)cc1	x	-10.3%[9.17 µM]	-2.5%[0.0738 µM]	15.8µM*	-1.5%	x
CCOC(=O)c1cnc(-n2nc(C)cc2C)nc1N(C)C	>76.9	-2.0%	-0.3%[57.5 µM]	12.6µM*	-2.1%	11.1*
CC(C)NC(=O)C1CCCN(c2nnc(-n3cccc3)s2)C1 (stereo not given)	x	-2.9%	-0.4%	-0.7%	-3.4%	x
SMILES	GBA activity	UbGFP stabilizer	HBB splicing	Luciferase inh	GFP derepression	PK Bst
Cc1cc2nc(SC(C)C(=O)O)[nH]c2cc1C (stereo not given)	>76.9	-2.9%	0.4%	10µM*	-2.3%	x
CCOC(=O)c1cnc(-n2nc(C)cc2C)nc1N1CCOCC1	>76.9	14.3%	7.1%[1.84 µM]	1.0%	-2.0%	x
[N-]=[N+]=Nc1ccc(C(=O)CSC[C@@H](NC(=O)CC[C@@H](N)C(=O)O)C(=O)NCC(=O)O)cc1	x	9.8%	0.2%	0.0%	-1.6%	x
COc1ccc(NC(=O)Nc2cccc(C)n2)cc1	x	5.2%	-1.3%	15.8µM*	x	x
CN1CCN(C(=O)CSc2nc(-c3cccs3)cc(-c3cccs3)c2C#N)CC1	12.4*	-3.3%	1.9%	2.0%	0.0%	i
CO[C@@H]1COC(=O)C/C=C\[C@@H](C)[C@H](OC)COC(=O)[C@H](COCc2ccccc2)NC(=O)C/C=C\[C@H]1C	x	x	-0.2%[9.22 µM]	0.3%[11.4 µM]	x	x
